Results filed as inconclusive are left out. Calls of active or inactive are those of the source. Rule for the calls: active = hit-call score of the fitted dose curve at least 0.9, where 1 is the maximum; inconclusive = response in the unintended direction; inactive = score below 0.9.

As usually defined, the AC50 is the concentration giving half of the maximal activity seen.

Read-out in this assay: xenobiotic metabolism (CYP1A1), CYP1A1 (gene 1543)
Put plainly: CLD_CYP1A1_6hr: CellzDirect (CLD) Gene Expression Assay for xenobiotic metabolism (CYP1A1) at 6 hours (AID 2283661).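 For AC50: potency for transcript induction above DMSO vehicle baseline.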 How it is done:
CLD_6hr is a cell-based, multiplexed-readout assay that uses hepatocyte, a human liver primary cell, with measurements taken at 6 hours after chemical dosing in a 96-well plate.CLD_CYP1A1_6hr is one of 16 assay component(s) measured or calculated from the CLD_6hr assay. It is designed to make measurements of mRNA induction, a form of inducible reporter, as detected with chemiluminescence signals by Quantitative Nuclease Protection Assay (qNPA) technology.Data from the assay component CLD_CYP1A1_6hr was analyzed at the endpoint, CLD_CYP1A1_6hr, in the positive analysis fitting direction relative to DMSO as the negative control and baseline of activity. Using a type of inducible reporter, gain-of-signal activity can be used to understand changes in the reporter gene as they relate to the gene CYP1A1. Furthermore, this assay endpoint can be referred to as a primary readout. To generalize the intended target to other relatable targets, this assay endpoint is annotated to the cyp intended target family, where subfamily is xenobiotic metabolism.
Human hepatocyte cultures were treated daily for two consecutive days with fresh dosing solutions containing appropriate concentrations of the 320 ToxCast chemicals (chemical identities were blinded to CellzDirect and other ToxCast collaborators), vehicle control (0.2% DMSO), and positive control inducers as summarized in Table 1. Due to the large number of treatment groups and chemicals examined, the ToxCast chemicals were divided into two groups (spanning two independent cultures of hepatocytes from separate donor preparations (Hu778: ToxCast plates 1 and 2; Hu776: ToxCast plates 3 and 4). Each preparation of human hepatocyte cultures was treated with respective vehicle control, medium only control, set of six positive controls/reference chemicals for the five hepatic receptor pathways, and a subset of eight of the ToxCast chemicals (indoxacarb, pyrithiobac-sodium, norflurazon, cyhalofop-butyl, methomyl, thiram, acetochlor, and propiconazole). These replicate data, coupled with internal replicates designed within the blinded ToxCast chemical library, provided additional data to evaluate interindividual differences between hepatocyte preparations and their potential impact on chemical profiles.Cell morphology and integrity were evaluated using phase-contrast microscopy as an indicator of hepatocyte cell health (Tyson & Green, 1987). Cultures for each treatment group (i.e., media, vehicle [0.2% DMSO], positive control inducers [multiple concentrations], and the ToxCast chemicals [multiple concentrations]) were observed and cell morphology was assessed relative to vehicle control cultures at each harvest time point (0, 6, 24, or 48 h). […] Images were evaluated at the conclusion of the study to assess changes in cell integrity and account for the effects of chemical exposure on uncharacteristic changes in concentration-dependent gene expression profiles. The results from these determinations of apparent cytotoxicity were annotated (yes/no) alongside the corresponding qNPA data for reference.At the conclusion of each treatment period, hepatocyte cultures (96-well) were washed with 1 volume of HBSS, lysed by addition of 25 ul ArrayPlate lysis buffer (HTG, Tucson, AZ), and 70 ul/well of Denaturation Oil, denatured by incubation at 95C for 10 min, and frozen at approximately -70C until analysis by nuclease protection assay (qNPA) (Roberts et al., 2007). For qNPA analysis, cell lysates were thawed at 50C for approximately 30 min, qNPA probes were added, and samples were incubated at 95C for 10 min to begin the detection process by denaturing the target RNA, dissociating the duplexes and secondary structure hybridization. At the conclusion of the hybridization period, S1 nuclease reagent was added to each sample to digest all nonprotected nucleotides at 50C for 60-90 min. […]
Take `CCOC(=O)CC(SP(=O)(OC)OC)C(=O)OCC` (stereo not given): the call was inactive. Regarding `C#CCC1=C(C)C(OC(=O)C2C(C=C(C)C)C2(C)C)CC1=O` (stereo not given), the outcome was inactive. With `CCOP(=S)(OCC)Oc1ccc([N+](=O)[O-])cc1`, the AC50 was 3.67 µM (active). The same measure, in the same setting: the figure for `CCOP(=S)(OCC)SCCSCC` is 4.01 µM (active). In the case of `COc1cccc(C(=O)NN(C(=O)c2cc(C)cc(C)c2)C(C)(C)C)c1C`, the compound was classed as inactive. As for `CCOP(=S)(OCC)Oc1ccc2c(C)c(Cl)c(=O)oc2c1`, the compound was classed as inactive. Turning to `CCOP(=O)(SC(C)CC)N1CCSC1=O` (stereo not given), the call was inactive. On the same count and under the same terms, as for `CCOP(=O)(OCC)Oc1cc(C)nc(C(C)C)n1`, the entry is “inactive”; as for `CC(COc1ccc(Oc2ccccc2)cc1)Oc1ccccn1` (stereo not given), “inactive”; as for `CCc1cnc(C2=NC(C)(C(C)C)C(=O)N2)c(C(=O)O)c1` (stereo not given), “inactive”. As to `CC(C)[C@H](C(=O)O[C@H](C#N)c1cccc(Oc2ccccc2)c1)c1ccc(Cl)cc1`, the compound was called inactive. As to `CCC(=O)Nc1ccc(Cl)c(Cl)c1`, the AC50 is 20 µM (active). Consider `CCC(=NOC/C=C/Cl)C1=C(O)CC(C2CCOCC2)CC1=O` (stereo not given), for which the result was inactive. As for `Cc1ccn2nc(S(=O)(=O)Nc3c(F)cccc3F)nc2n1`, the result was inactive.

Turning to `COP(=O)(OC)OC(Br)C(Cl)(Cl)Br` (stereo not given), the outcome was inactive.

`C[Si](Cn1cncn1)(c1ccc(F)cc1)c1ccc(F)cc1`: the AC50 was 20 µM (active). In the case of `CCCCOC(=O)[C@@H](C)Oc1ccc(Oc2ccc(C#N)cc2F)cc1`, the call was inactive. For `CCOP(=S)(Oc1cnc(C(C)(C)C)nc1)OC(C)C` (stereo not given), the AC50 was 2.24 µM (active). Still for that read-out and setting: as for `CCCSP(=O)(OCC)SCCC`, the figure is 1.9 µM (active). `Nc1nc(N)nc(NC2CC2)n1`: the result was inactive. On the same count and under the same terms, as for `CC(C)N(C(=O)SCC(Cl)=C(Cl)Cl)C(C)C`, the entry is “inactive”; as for `CNC(=O)ON=C(C)SC`, “inactive”. As for `Nc1c(Cl)cc([N+](=O)[O-])cc1Cl`, the AC50 was 34.5 µM (active).

As for `COP(=O)(NC(C)=O)SC` (stereo not given), the outcome was inactive. Regarding `CN(C)[C@@H]1C(=O)C(C(N)=O)=C(O)[C@@]2(O)C(=O)C3=C(O)c4c(O)cccc4[C@@](C)(O)[C@H]3[C@H](O)[C@@H]12`, the compound was called inactive. Consider `Cc1cc(C2CC2)nc(Nc2ccccc2)n1`, for which the AC50 is 2.2 µM (active). Regarding `CC1=NNC(=O)N(/N=C/c2cccnc2)C1`, the AC50 is 20 µM (active).

In the case of `O=C(O)c1cc(Oc2ccc(C(F)(F)F)cc2Cl)ccc1[N+](=O)[O-]`, the compound was classed as inactive. As for `CCCSP(=O)(OCC)Oc1ccc(Br)cc1Cl` (stereo not given), the AC50 is 10.2 µM (active). On the same count and under the same terms, as for `CCOP(=S)(OCC)Oc1cc(C)nc(C(C)C)n1`, the figure is 0.682 µM (active); as for `CNC(=O)Oc1cccc2c1OC(C)(C)O2`, 2.94 µM (active).

On to `C[N+]1(C)CCCCC1`, for which the outcome was inactive. As to `CNc1cnn(-c2cccc(C(F)(F)F)c2)c(=O)c1Cl`, the AC50 was 3.97 µM (active). As for `CCOP(=O)(NC(C)C)Oc1ccc(SC)c(C)c1` (stereo not given), the AC50 was 2.72 µM (active). For `C#CC(C)(C)NC(=O)c1cc(Cl)cc(Cl)c1`, the compound was classed as inactive. Turning to `CSc1nc(NC(C)C)nc(NC(C)C)n1`, the AC50 was 3.97 µM (active).

Consider `CSC1=N[C@@](C)(c2ccccc2)C(=O)N1Nc1ccccc1`, for which the AC50 was 0.00477 µM (active). Take `CSc1nnc(C(C)(C)C)c(=O)n1N`: the call was inactive. On the same count and under the same terms, the entry for `CCCCN(CC)c1c([N+](=O)[O-])cc(C(F)(F)F)cc1[N+](=O)[O-]` is “inactive”. Turning to `CCCCSP(=O)(SCCCC)SCCCC`, the AC50 is 2.38 µM (active).

Source of the values: PubChem BioAssay (EPA / NIEHS).
